Compound activity (PubChem BioAssay)
TDP1 block = qHTS Assay for Inhibitors of Tyrosyl-DNA Phosphodiesterase (TDP1); Tyrosyl-DNA phosphodiesterase 1 (Homo sapiens), Q9NUW8; recombinant TDP1, AlphaScreen DNA substrate cleavage; Potency, µM (series often up to 130 µM), actives largely listed as inhibitors; actives 0.28% (n = 350,000); also: nearly all actives have a fitted effect of over 40% in size
Target sequence (Q9NUW8 whole entry, looked up): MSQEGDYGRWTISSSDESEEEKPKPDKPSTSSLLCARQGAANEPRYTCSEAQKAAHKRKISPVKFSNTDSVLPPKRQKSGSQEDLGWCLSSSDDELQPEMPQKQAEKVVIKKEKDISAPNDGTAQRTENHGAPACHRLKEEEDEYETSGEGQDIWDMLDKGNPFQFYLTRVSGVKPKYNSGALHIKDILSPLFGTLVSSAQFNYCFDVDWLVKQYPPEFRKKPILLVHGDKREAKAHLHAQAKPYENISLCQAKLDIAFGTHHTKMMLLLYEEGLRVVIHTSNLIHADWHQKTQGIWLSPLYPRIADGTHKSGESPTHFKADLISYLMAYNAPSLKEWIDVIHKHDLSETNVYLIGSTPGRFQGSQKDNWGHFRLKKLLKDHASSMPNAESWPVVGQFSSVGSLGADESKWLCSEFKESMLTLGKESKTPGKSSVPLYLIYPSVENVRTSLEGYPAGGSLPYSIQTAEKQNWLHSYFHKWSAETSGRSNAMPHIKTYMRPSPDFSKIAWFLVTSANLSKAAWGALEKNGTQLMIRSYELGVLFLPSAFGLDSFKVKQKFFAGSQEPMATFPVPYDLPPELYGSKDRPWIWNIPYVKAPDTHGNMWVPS
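Signal: AlphaScreen proximity between streptavidin donor and anti-FITC acceptor beads on intact substrate. Reaction: Tdp1 1 nM, substrate 15 nM final, 5 min RT after 15 min compound preincubation.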
TGFb inhibitor = qHTS for Inhibitors of TGF-b. HepG2 CAGA-GFP TGF-b/SMAD3 reporter, GFP fluorescence, 18 h; TGF-beta stimulated, 500 pg/mL final. Potency, µM (doses to about 46.1 µM), actives largely listed as inhibitors. actives 1.2% (n = 410,000); also: nearly all actives have a fitted effect of over 65% in size
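Inhibition was scored as loss of TGF-beta-induced (500 pg/mL final, 18 hours, 37 degrees C) GFP in HEPG2 cells carrying a CAGA-GFP reporter, in DMEM with 1% FBS. Well GFP was summed per cell; Activity was normalised to unstimulated and stimulated DMSO wells, then concentration-response fitting.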
IL1B secr inh = qHTS for Inhibitors of Inflammasome Signaling: IL-1-beta AlphaLISA Primary Screen; THP-1 LPS/ATP IL-1B secretion, AlphaLISA, 16 h; active compounds read low; activity change, % at 57.5 µM; actives 4.7% (n = 360,000); AID 743279, 2014; in the data active = activity change below about -50%; inconclusive = mostly about -30% to -49%
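THP-1 cells pretreated 1 hr with compounds (up to 57.5 uM final), then stimulated with LPS (250 ng/mL final) plus ATP (1.25 mM final); secreted IL-1B measured by AlphaLISA after 16 hr, decreased signal indicating inhibition.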
HepG2 viability = qHTS for Inhibitors of TGF-b: Cytotox Counterscreen. actives 0.76% (n = 410,000). Potency, µM (top dose mostly 46.1 µM), most hits filed as cytotoxic. HepG2 CAGA-GFP viability, ATP luminescence, 18 h. AID 588856, 2011
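CellTiter-Glo luminescence gave cytotoxicity after 18 hours at 37 degrees C. The cells were HepG2 CAGA-GFP in 1% FBS DMEM, stimulated with 500 pg/mL TGF-beta after compound addition. %Activity was normalised to no-cell wells (complete cell-killing) and DMSO (no toxicity), and curves were fitted and classified.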
DT40 TDP1 CPT = qHTS for Inhibitors of human tyrosyl-DNA phosphodiesterase 1 (TDP1): qHTS in cells in presence of CPT. chicken DT40 Tdp1-/-;hTDP1 cells + 20 nM CPT, ATP luminescence, 48 h. Potency, µM (titrated, usually from 46.2 µM), hits mostly inhibitors. actives 12% (n = 420,000); also: nearly all actives have a fitted effect of over 55% in size
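Chicken DT40 Tdp1-/- cells complemented with human TDP1, 400 cells/well, exposed to compounds plus 20 nM camptothecin for at least 48 h at 37 C; viability read as ATP content by CellTiter-Glo luminescence.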
DT40 TDP1 no CPT = qHTS for Inhibitors of human tyrosyl-DNA phosphodiesterase 1 (TDP1): qHTS in cells in absence of CPT | actives 15% (n = 420,000) | Potency, µM (highest dose often 46.2 µM), hits mostly inhibitors | DT40 Tdp1-/- hTDP1 cells, no CPT, ATP luminescence, 48 h; also: nearly all actives have a fitted effect of over 55% in size
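Seeded 400 DT40-hTDP1 cells/well (vehicle DMSO, no 20 nM CPT); pinned compounds; ≥48 hr at 37 °C; CellTiter-Glo luminescence as viability measure.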
A number is an active result; n = inactive; u = inconclusive; x = no result given; [ ] = dose if it differs, or a comment. Hits are enriched below; roughly 19% of the tested compounds scored in any of these assays. Unless noted, calls follow the shape of the dose curve; as a rule, active = well fitted curve in the direction sought with a large enough effect; inconclusive = small, poorly fitted or top-dose-only effect, or another doubt; inactive = no such curve, though single readings can be large; an effect the other way counts as inactive or inconclusive.

SMILES | TDP1 block | TGFb inhibitor | IL1B secr inh | HepG2 viability | DT40 TDP1 CPT | DT40 TDP1 no CPT
CC(=O)N1C(O)CC(C)N1c1ccccc1 (centres undefined) | n | n | n | n | n | n
Cc1ccc(NC(=O)CSCC(=O)Nc2cccc(S(=O)(=O)N3CCCCCC3)c2)cc1 | n | u | n | n | 21µM | u
COc1ccc(C(C)=O)cc1CC1(C)C(=O)Nc2ccc(OC(F)(F)F)cc21 (centres undefined) | x | n | n | n | u | u
O=C(NCCC1=CCCCC1)C1CCN(S(=O)(=O)c2cccc(C(F)(F)F)c2)CC1 | n | u | n | n | u | u
Cc1ccc(OCc2nc(-c3ccc(C(=O)N4CCN(c5cccc(C(F)(F)F)c5)CC4)cc3)oc2C)cc1 | n | n | x | n | 16µM | u
CC1=NN(C(N)=S)C(=O)C1N=Nc1ccccc1O (centres undefined) | x | n | n | n | n | n
CCC(c1nnnn1C1CCCCC1)N(Cc1ccco1)Cc1cc2ccc(OC)cc2[nH]c1=O (centres undefined) | n | u | -58.3 | n | u | 16.4µM
COc1ccc(-c2cc(C(=O)Nc3c(C)n(C)n(-c4ccccc4)c3=O)c3ccccc3n2)cc1OC | n | n | n | n | u | 15µM
Cc1ccc(NC(=O)C(=O)NCc2ccc(/C=C(/C#N)C(=O)NCc3cccnc3)o2)cc1C | n | n | n | n | u | 16µM
O[C@@H]1CN(Cc2cccs2)[C@@H](c2ccc(Cl)cc2)C[C@H]1n1cc(-c2ccc(F)cc2)nn1 | x | u | n | n | u | 23.1µM
Cc1ccc(CC(=O)NCC(O)c2ccccc2)cc1 (centres undefined) | n | n | n | n | n | u
O=C(O)C1OC(O)C(O)C(O)C1O (centres undefined) | n | x | x | x | x | x
CC(C)(C)c1ccc(COn2c(=O)c(-c3ccco3)[n+]([O-])c3ccccc32)cc1 | n | n | n | n | n | n
CCC(C)c1ccccc1NC(=O)C1CCCO1 (centres undefined) | n | n | n | n | n | n
COc1ccc(N2C(=O)CC(NC34CC5CC(CC(C5)C3)C4)C2=O)c(OC)c1 (centres undefined) | n | n | n | n | n | n
COCCNC(=O)CCCN1C(=O)CCn2nc(-c3cccn3C)cc21 | n | n | x | n | n | n
Cc1ccc(N2CCN(C(=O)Cn3ncc4c([nH]c5ccc(C)cc54)c3=O)CC2)c(C)c1 | n | n | x | n | n | n
CCCc1cc2c(n1Cc1cc(F)cc(F)c1)C(C)C1CN(C(=O)c3ccccc3)C(C)(C(=O)OC)C21 (centres undefined) | n | x | x | x | x | x
CN(Cc1ccccc1)c1nc(CN2CCOCC2)nc2scc(-c3ccccc3)c12 | n | u | n | n | u | 16µM
O=C(NCC1Cc2cccc(-c3ncccn3)c2O1)C1CCOC1 (centres undefined) | x | x | x | x | n[9.04 µM] | n
CCCCC[C@H]1CN(Cc2ccccc2)C(=O)[C@@H]1CC(=O)NCc1ccc(OC)cc1 | x | 10µM | n | n | 21µM | 16µM
Cc1ccc(-n2ncc3c(NC4CCCCC4)ncnc32)cc1C | n | n | x | n | u | u
CC(=O)OCOC(=O)CN(CC(=O)OCOC(C)=O)c1ccccc1OCCOc1ccccc1N(CC(=O)OCOC(C)=O)CC(=O)OCOC(C)=O | x | x | x | x | 1.4µM | 1.6µM
CCC(=O)N1CCc2cc(Br)cc(S(=O)(=O)N3CCCC(C(=O)NCc4cccc(OC)c4)C3)c21 (centres undefined) | n | u | x | n | u | u
CCCCCCCCNC(=O)/C(C#N)=C/c1ccccc1[N+](=O)[O-] | n | u | u | n | u | u
Cc1cccc(N2CCN(C(=O)c3sc4nc5n(c(=O)c4c3C)CCC5)CC2C)c1 (centres undefined) | n | u | x | n | 16.4µM | 13µM
O=C1c2[nH]nc(-c3ccccc3O)c2C(c2ccc(F)cc2)N1CCO (centres undefined) | n | n | x | n | u | u
NC(=O)c1ccc(NC(=O)C#Cc2ccccc2)cc1 | n | u | -101 | n | u | 8.2µM
